# Experimental data as given in PubChem BioAssay (EPA / NIEHS).
# Records with an inconclusive call do not appear. Calls of active or inactive are those of the source. How the source made its calls, unless noted: active means hit-call score of the fitted dose curve at least 0.9, where 1 is the maximum; inactive means score below 0.9.
# Tests used:
# [1] = ATG_CRE_CIS: Attagene CIS-FACTORIAL HepG2 Assay for human cAMP Responsive Element (CRE) binding protein 3 (AID 2282926); conditions: HepG2 CRE cis-reporter, Attagene multiplexed mRNA; actives raise or lower the signal
# Procedure, shortened: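 Endogenous transcription factor activity read via CRE-regulated reporter transcripts in transfected HepG2 cells. After 24 h exposure, RNA was reverse-transcribed, amplified, fluorescently labelled and sized by capillary electrophoresis; gain or loss fitted against DMSO.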
# [2] = target: CCAAT/enhancer-binding protein beta (Homo sapiens) (UniProt P17676); assay: ATG_C_EBP_CIS: Attagene CIS-FACTORIAL HepG2 Assay for human CCAAT/Enhancer Binding Protein (C/EBP) beta (AID 2282927); conditions: HepG2 Attagene cis-factorial transcription factor reporter; actives raise or lower the signal
# Chain of CCAAT/enhancer-binding protein beta (Homo sapiens) (P17676 whole entry, looked up): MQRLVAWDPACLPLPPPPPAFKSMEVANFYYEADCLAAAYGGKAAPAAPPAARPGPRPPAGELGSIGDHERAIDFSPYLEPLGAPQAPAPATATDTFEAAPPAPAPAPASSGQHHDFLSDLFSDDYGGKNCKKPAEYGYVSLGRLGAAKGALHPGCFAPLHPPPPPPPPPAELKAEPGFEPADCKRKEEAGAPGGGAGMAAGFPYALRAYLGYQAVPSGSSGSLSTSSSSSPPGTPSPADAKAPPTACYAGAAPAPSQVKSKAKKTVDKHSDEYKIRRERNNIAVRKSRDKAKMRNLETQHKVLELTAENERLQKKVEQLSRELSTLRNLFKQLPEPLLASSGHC
# Procedure, shortened: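 Endogenous transcription factor activity in human liver HepG2 cells is inferred from induction of a CEBPB-linked reporter mRNA. Exposure lasts 24 h; activity is fitted in both directions relative to DMSO.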
# [3] = ATG_CMV_CIS: Attagene CIS-FACTORIAL HepG2 Assay for human CMV (Internal Marker) (AID 2282928); conditions: HepG2 CMV promoter reporter, transcription factor profiling; actives raise or lower the signal;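 further: endpoint acts as a background internal control marker rather than a target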
# Procedure, shortened: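 Readout: fluorescent reporter cDNA fragments separated by capillary electrophoresis after RT-PCR and HpaI cut. Cells: HepG2 carrying transfected cis-promoter reporter constructs, dosed 24 h. Endpoint serves as background internal-marker control, fit bidirectionally versus DMSO.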
# [4] = ATG_DR4_LXR_CIS: Attagene CIS-FACTORIAL HepG2 Assay for human Liver X Receptor (LXR), DR4 submotif (AID 2282929); conditions: HepG2 Attagene DR4 cis-reporter, mRNA transcription; actives raise or lower the signal
# Procedure, shortened: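 Endogenous factor activity at a DR4 cis-element is read as reporter mRNA in transiently transfected HepG2 cells. Exposure lasts 24 h; transcripts are amplified, fluorescently labelled and sized by capillary electrophoresis, with DMSO as baseline.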
# [5] = target: Aryl hydrocarbon receptor (Homo sapiens) (UniProt P35869); assay: ATG_Ahr_CIS: Attagene CIS-FACTORIAL HepG2 Assay for human Aryl Hydrocarbon Receptor (Ahr) (AID 2282930); conditions: HepG2 AhR cis-factorial reporter transcription; actives raise or lower the signal
# Chain of Aryl hydrocarbon receptor (Homo sapiens) (P35869 whole entry, looked up): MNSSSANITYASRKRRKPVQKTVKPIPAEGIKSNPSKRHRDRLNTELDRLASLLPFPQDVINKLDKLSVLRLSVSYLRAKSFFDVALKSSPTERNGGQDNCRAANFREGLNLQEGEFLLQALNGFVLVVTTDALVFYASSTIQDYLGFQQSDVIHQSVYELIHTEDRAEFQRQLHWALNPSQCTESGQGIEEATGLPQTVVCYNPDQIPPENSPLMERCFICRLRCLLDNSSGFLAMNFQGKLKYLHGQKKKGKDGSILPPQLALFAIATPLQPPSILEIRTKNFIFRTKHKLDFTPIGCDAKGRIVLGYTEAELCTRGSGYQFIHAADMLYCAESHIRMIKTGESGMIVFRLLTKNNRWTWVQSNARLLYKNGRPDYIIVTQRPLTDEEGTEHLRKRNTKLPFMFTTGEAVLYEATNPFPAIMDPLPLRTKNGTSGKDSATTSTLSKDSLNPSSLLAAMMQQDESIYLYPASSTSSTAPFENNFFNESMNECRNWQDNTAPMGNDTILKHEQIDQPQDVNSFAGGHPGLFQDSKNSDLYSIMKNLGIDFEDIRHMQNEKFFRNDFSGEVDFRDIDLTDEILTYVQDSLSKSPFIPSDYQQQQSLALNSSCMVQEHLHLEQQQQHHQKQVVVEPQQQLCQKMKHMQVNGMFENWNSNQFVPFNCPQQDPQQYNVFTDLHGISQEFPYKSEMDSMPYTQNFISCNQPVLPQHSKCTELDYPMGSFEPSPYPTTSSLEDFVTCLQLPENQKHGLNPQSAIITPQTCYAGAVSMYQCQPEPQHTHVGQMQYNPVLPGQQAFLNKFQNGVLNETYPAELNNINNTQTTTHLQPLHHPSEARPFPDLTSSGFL
# Procedure, shortened: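 Transient MRTU transfection of HepG2 → 24 h compound exposure → total RNA, oligo(dT) RT → PCR, 6-FAM extension, HpaI cut → CE fluorescence. DMSO = baseline; bidirectional curve fit.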
# [6] = ATG_AP_1_CIS: Attagene CIS-FACTORIAL HepG2 Assay for human Activator Protein 1 (AP-1) (AID 2282931); conditions: HepG2 Attagene cis-factorial AP-1 reporter mRNA; actives raise or lower the signal
# Procedure, shortened: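 Fluorescence of labelled PCR fragments separated by capillary electrophoresis gives reporter mRNA levels. HepG2 with transfected cis-regulated reporter units, 24 h exposure; DMSO serves as baseline for bidirectional curve fits.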
# [7] = ATG_AP_2_CIS: Attagene CIS-FACTORIAL HepG2 Assay for human Activator Protein 2 (AP-2) (AID 2282932); conditions: HepG2 AP-2 cis-reporter, Attagene transcription factor profiling; actives raise or lower the signal
# Procedure, shortened: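 Endogenous transcription factor activity is reported through transfected multiplex reporter constructs in HepG2, after 24 h of compound exposure. Transcripts were quantified by RT-PCR and capillary electrophoresis of fluorescent fragments. Bidirectional fit against DMSO.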
# [8] = ATG_BRE_CIS: Attagene CIS-FACTORIAL HepG2 Assay for human Bone Morphogenetic Protein (BMP) Response Element (BRE) (AID 2282933); conditions: HepG2 BMP response element reporter, Attagene transcription factor profiling; actives raise or lower the signal
# Procedure, shortened: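 Gain- or loss-of-signal was derived by bidirectional fitting against DMSO controls. The signal came from reporter mRNA, measured by RT-PCR and capillary electrophoresis, in HepG2 cells transiently carrying multiple reporter units and dosed for 24 h.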
# [9] = target: Retinoic acid receptor alpha (Homo sapiens) (UniProt P10276); assay: ATG_DR5_RAR_CIS: Attagene CIS-FACTORIAL HepG2 Assay for human Retinoic Acid Receptor Alpha (RARE), DR5 submotif (AID 2282934); conditions: HepG2 Attagene cis-factorial RARE DR5 reporter, mRNA; actives raise or lower the signal;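 on AC50: reporter responds to endogenous RAR alpha beta and gamma in HepG2 not RARA alone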
# Chain of Retinoic acid receptor alpha (Homo sapiens) (P10276 whole entry, looked up): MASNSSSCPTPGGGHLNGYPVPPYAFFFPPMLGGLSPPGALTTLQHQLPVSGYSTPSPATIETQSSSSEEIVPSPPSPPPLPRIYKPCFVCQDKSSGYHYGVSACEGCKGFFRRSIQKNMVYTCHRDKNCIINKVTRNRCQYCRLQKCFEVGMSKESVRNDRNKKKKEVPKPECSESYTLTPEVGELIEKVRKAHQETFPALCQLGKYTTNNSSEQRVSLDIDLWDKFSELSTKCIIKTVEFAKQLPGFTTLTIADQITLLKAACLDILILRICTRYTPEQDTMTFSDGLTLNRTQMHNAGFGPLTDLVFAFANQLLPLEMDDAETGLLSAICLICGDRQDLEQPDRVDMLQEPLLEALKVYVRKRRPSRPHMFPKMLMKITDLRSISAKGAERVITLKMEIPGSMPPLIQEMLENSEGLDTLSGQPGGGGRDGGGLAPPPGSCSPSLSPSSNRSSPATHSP
# Procedure, shortened: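 Transient MRTU transfection of HepG2; 24 h compound treatment; TriZol RNA, oligo(dT) RT, PCR, FAM labelling, capillary electrophoresis. Bidirectional fit vs DMSO. Endogenous TF activity at DR5 RARE.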
# [10] = target: Transcription factor E2F1 (Homo sapiens) (UniProt Q01094); assay: ATG_E2F_CIS: Attagene CIS-FACTORIAL HepG2 Assay for human E2F Transcription Factor 1 (AID 2282935); conditions: HepG2 Attagene cis-reporter, E2F reporter RNA transcripts; actives raise or lower the signal
# Chain of Transcription factor E2F1 (Homo sapiens) (Q01094 whole entry, looked up): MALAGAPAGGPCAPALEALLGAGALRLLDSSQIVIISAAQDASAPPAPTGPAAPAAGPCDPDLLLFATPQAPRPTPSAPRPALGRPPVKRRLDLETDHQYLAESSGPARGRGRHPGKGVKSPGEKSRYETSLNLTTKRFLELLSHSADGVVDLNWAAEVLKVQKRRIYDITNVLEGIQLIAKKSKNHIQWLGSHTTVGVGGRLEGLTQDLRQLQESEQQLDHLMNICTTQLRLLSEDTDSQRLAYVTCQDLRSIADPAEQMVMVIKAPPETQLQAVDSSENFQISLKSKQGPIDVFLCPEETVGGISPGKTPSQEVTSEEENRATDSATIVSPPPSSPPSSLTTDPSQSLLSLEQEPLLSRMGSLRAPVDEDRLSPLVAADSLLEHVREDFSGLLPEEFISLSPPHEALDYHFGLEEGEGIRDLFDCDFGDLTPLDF
# Procedure, shortened: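 Gain or loss of reporter transcript, fitted against DMSO, reflects E2F1-driven transcription. Transiently transfected HepG2 dosed 24 h before RNA isolation. Quantified by fluorescent RT-PCR products separated by capillary electrophoresis.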
# [11] = ATG_E_Box_CIS: Attagene CIS-FACTORIAL HepG2 Assay for human Enhancer Box (E-box) (AID 2282936); conditions: HepG2 E-box cis-reporter transcription, actives raise or lower the signal
# Procedure, shortened: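 E-box-driven reporter transcripts measured in transiently transfected HepG2 after 24 h exposure: RNA reverse-transcribed, PCR-amplified, fluorescently labelled, digested and resolved by capillary electrophoresis. Gain or loss relative to DMSO.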
# [12] = ATG_M_61_CIS: Attagene CIS-FACTORIAL HepG2 Assay for M61 Transcription Factor (Internal Marker) (AID 2282937); conditions: HepG2 Attagene CIS-FACTORIAL M61 internal marker reporter; actives raise or lower the signal
# Procedure, shortened: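 This endpoint serves as an internal background control within a multiplexed HepG2 cis-reporter panel. Cells are exposed for 24 h; reporter mRNA is amplified, fluorescently labelled and sized by capillary electrophoresis, with DMSO as negative control.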
# [13] = ATG_EGR_CIS: Attagene CIS-FACTORIAL HepG2 Assay for human Early Growth Response 1 (EGR1) (AID 2282938); conditions: HepG2 Attagene CIS-FACTORIAL EGR reporter mRNA; actives raise or lower the signal
# Procedure, shortened: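 HepG2, transient MRTU transfection (cis promoters), 24 h compound. RNA → RT (oligo-dT) → PCR → 6-FAM labelling → HpaI cut → CE fluorescence. Bidirectional fit, DMSO baseline.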
# [14] = ATG_M_19_CIS: Attagene CIS-FACTORIAL HepG2 Assay for M19 Transcription Factor (Internal Marker) (AID 2282939); conditions: HepG2 Attagene CIS-FACTORIAL M19 internal marker reporter; actives raise or lower the signal
# Procedure, shortened: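 Following a 24 h exposure, RNA from transfected HepG2 cells was reverse-transcribed, PCR-amplified with reporter-specific primers, end-labelled with 6-FAM and HpaI-digested before capillary separation. Values represent gain or loss versus DMSO.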
# [15] = ATG_ERE_CIS: Attagene CIS-FACTORIAL HepG2 Assay for Estrogen Response Element (ERE) (AID 2282940); conditions: HepG2 ERE cis-reporter, Attagene RNA transcript; actives raise or lower the signal
# Procedure, shortened: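 HepG2, transient cis-reporter units, 24 h exposure. RNA isolated, oligo(dT) RT, reporter-specific PCR, FAM extension, HpaI cut, CE detection. Gain/loss-of-signal vs DMSO.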
# [16] = ATG_Ets_CIS: Attagene CIS-FACTORIAL HepG2 Assay for human Erythroblast Transformation Specific (ETS) (AID 2282941); conditions: HepG2 ETS cis-reporter transcription, actives raise or lower the signal
# Procedure, shortened: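 RT-PCR/capillary electrophoresis fluorescence read-out of reporter mRNA; HepG2 transient multi-reporter transfection; 24 h compound exposure; gain or loss of signal fitted bidirectionally relative to DMSO.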
# [17] = target: Hepatocyte nuclear factor 3-beta (Homo sapiens) (UniProt Q9Y261); assay: ATG_FoxA2_CIS: Attagene CIS-FACTORIAL HepG2 Assay for human Forkhead box A2 (FOXA2) (AID 2282942); conditions: HepG2 cis-reporter transcription factor activity, 24 h; actives raise or lower the signal
# Chain of Hepatocyte nuclear factor 3-beta (Homo sapiens) (Q9Y261 whole entry, looked up): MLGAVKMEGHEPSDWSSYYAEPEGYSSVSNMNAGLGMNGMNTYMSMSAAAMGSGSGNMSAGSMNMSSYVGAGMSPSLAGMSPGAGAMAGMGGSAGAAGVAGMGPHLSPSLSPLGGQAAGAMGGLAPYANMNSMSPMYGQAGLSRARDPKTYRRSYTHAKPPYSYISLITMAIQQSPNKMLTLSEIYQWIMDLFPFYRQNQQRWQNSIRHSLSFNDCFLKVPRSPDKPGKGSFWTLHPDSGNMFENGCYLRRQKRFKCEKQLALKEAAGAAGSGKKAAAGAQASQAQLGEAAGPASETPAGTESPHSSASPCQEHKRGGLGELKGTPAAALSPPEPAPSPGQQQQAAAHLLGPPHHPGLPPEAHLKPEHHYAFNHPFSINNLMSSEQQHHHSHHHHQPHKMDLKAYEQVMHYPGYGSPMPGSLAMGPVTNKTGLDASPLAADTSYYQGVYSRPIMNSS
# Procedure, shortened: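 Cells: HepG2, transient multiplex reporter transfection. Exposure 24 h. Detection: reporter-specific RT-PCR, fluorescent labelling, restriction digest, capillary electrophoresis. Analysis: bidirectional curve fit, DMSO as negative control.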
# [18] = ATG_FoxO_CIS: Attagene CIS-FACTORIAL HepG2 Assay for human Forkhead box O (FoxO) (AID 2282943); conditions: HepG2 Attagene cis-reporter, FoxO element, mRNA; actives raise or lower the signal
# Procedure, shortened: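 HepG2, transient MRTU transfection (cis element, endogenous TFs). Dose 24 h. TriZol RNA → oligo(dT) RT → PCR → 6-FAM primer extension → HpaI cut → CE. Gain/loss vs DMSO.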
# [19] = ATG_GATA_CIS: Attagene CIS-FACTORIAL HepG2 Assay for human GATA Binding Protein (AID 2282944); conditions: HepG2 GATA cis-element reporter, Attagene multiplex mRNA; actives raise or lower the signal
# Procedure, shortened: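 DMSO serves as negative control and baseline for bidirectional fitting of reporter mRNA changes. HepG2 cells bearing transiently transfected cis-promoter reporters were exposed 24 h; transcripts detected via RT-PCR and capillary electrophoresis.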
# [20] = ACEA_ER_80hr: ACEA Biosciences xCELLigence Real-Time Cell Analysis on Estrogen Receptor Agonism for Proliferation (AID 2282667; active means hit-call score of the fitted dose curve at least 0.9, where 1 is the maximum); conditions: T47D proliferation, impedance (xCELLigence), 80 h
# Procedure, shortened: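 Real-time impedance growth kinetics of human T-47D breast cells read 80 h after dosing, gain-of-signal fitted relative to DMSO. Compounds: 1:4 serial series, top final concentration 100 uM, n = 2.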
smiles,measurement,setting,value
COC(=O)c1ccc(C=O)cc1,outcome,[1],inactive
same,outcome,[2],inactive
same,outcome,[3],inactive
same,outcome,[4],inactive
same,AC50,[5],105 µM (active)
same,outcome,[6],inactive
same,outcome,[7],inactive
same,outcome,[8],inactive
same,outcome,[9],inactive
same,outcome,[10],inactive
same,outcome,[11],inactive
same,outcome,[12],inactive
same,outcome,[13],inactive
same,outcome,[14],inactive
same,outcome,[15],inactive
same,outcome,[16],inactive
same,outcome,[17],inactive
same,outcome,[18],inactive
same,outcome,[19],inactive
CC1CCCCC1,outcome,[20],inactive
same,outcome,[1],inactive
same,outcome,[2],inactive
same,outcome,[3],inactive
same,outcome,[5],inactive
same,outcome,[6],inactive
same,outcome,[7],inactive
same,outcome,[8],inactive
same,outcome,[9],inactive
same,outcome,[10],inactive
same,outcome,[11],inactive
same,outcome,[12],inactive
same,outcome,[13],inactive
same,outcome,[14],inactive
same,outcome,[15],inactive
same,outcome,[16],inactive
same,outcome,[17],inactive
same,outcome,[18],inactive
same,outcome,[19],inactive
O=S(=O)(Cl)C(F)(F)C(F)(F)C(F)(F)C(F)(F)C(F)(F)C(F)(F)C(F)(F)C(F)(F)F,outcome,[1],inactive
same,outcome,[2],inactive
same,outcome,[3],inactive
same,outcome,[5],inactive
same,AC50,[6],57.3 µM (active)
same,outcome,[7],inactive
same,outcome,[8],inactive
same,outcome,[9],inactive
same,outcome,[10],inactive
same,outcome,[11],inactive
same,outcome,[12],inactive
same,outcome,[13],inactive
same,outcome,[14],inactive
same,AC50,[15],29.4 µM (active)
same,outcome,[16],inactive
same,outcome,[17],inactive
same,outcome,[18],inactive
same,outcome,[19],inactive
OCC(O)CC(F)(F)C(F)(F)C(F)(F)C(F)(F)F (stereo not given),outcome,[1],inactive
same,outcome,[2],inactive
same,outcome,[3],inactive
same,outcome,[4],inactive
same,outcome,[5],inactive
same,outcome,[6],inactive
same,outcome,[7],inactive
same,outcome,[9],inactive
same,outcome,[10],inactive
same,outcome,[11],inactive
same,outcome,[12],inactive
same,outcome,[13],inactive
same,outcome,[14],inactive
same,outcome,[15],inactive
same,outcome,[16],inactive
same,outcome,[17],inactive
same,outcome,[18],inactive
same,outcome,[19],inactive
C=CC(=O)OCC(F)(F)C(F)(F)C(F)(F)C(F)(F)C(F)(F)C(F)(F)C(F)(F)C(F)F,outcome,[1],inactive
same,outcome,[2],inactive
same,outcome,[3],inactive
same,outcome,[5],inactive
same,outcome,[6],inactive
same,outcome,[7],inactive
same,outcome,[8],inactive
same,outcome,[10],inactive
same,outcome,[11],inactive
same,outcome,[12],inactive
same,outcome,[13],inactive
same,outcome,[14],inactive
same,AC50,[15],5.14 µM (active)
same,outcome,[16],inactive
same,outcome,[18],inactive
same,outcome,[19],inactive
O=C1c2c(O)ccc(Nc3ccc(CCO)cc3)c2C(=O)c2c([N+](=O)[O-])ccc(O)c21,outcome,[1],inactive
same,outcome,[2],inactive
same,AC50,[3],12 µM (active)
same,outcome,[4],inactive
same,AC50,[5],0.896 µM (active)
same,AC50,[6],17.7 µM (active)
same,outcome,[8],inactive
same,outcome,[10],inactive
same,outcome,[11],inactive
same,outcome,[12],inactive
same,outcome,[13],inactive
same,outcome,[14],inactive
same,outcome,[15],inactive
same,outcome,[16],inactive
same,outcome,[17],inactive
same,outcome,[18],inactive
same,outcome,[19],inactive
CC(C)(C)C(=O)C1C(=O)c2ccccc2C1=O,AC50,[1],57.9 µM (active)
same,outcome,[2],inactive
same,AC50,[3],30.1 µM (active)
same,outcome,[4],inactive
same,AC50,[5],34.6 µM (active)
same,AC50,[6],30.3 µM (active)
same,outcome,[7],inactive
same,outcome,[8],inactive
same,AC50,[9],31.9 µM (active)
same,outcome,[10],inactive
same,outcome,[11],inactive
same,outcome,[12],inactive
same,outcome,[14],inactive
same,outcome,[15],inactive
same,outcome,[16],inactive
same,outcome,[17],inactive
same,outcome,[18],inactive
same,outcome,[19],inactive
